tim10-1 inh: growth inhibitors of tim10-1 mutant yeast, primary screen, luminescence, uHTS; inhibition, % at 20 µM; 330,000 tested, 2.2% active; S. cerevisiae tim10-1 ts strain growth, BacTiter-Glo, 24 h; AID 463190, 2010;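 active = inhibition of at least 40%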;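 note: mutant grown at 25 °C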
TIM10 inh: growth inhibitors of isogenic TIM10 control yeast, primary screen, counter-screen for tim10-1 yeast inhibitor project, luminescence, uHTS; S. cerevisiae TIM10 strain growth, BacTiter-Glo luminescence, 24 h; inhibition, % at 10 µM; 330,000 tested, 1.4% active; AID 463195, 2010;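 active = inhibition of 40% or more at the single tested concentration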;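 note: wild-type TIM10 isogenic control strain grown at permissive 25 °C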
tim23-1 inh: growth inhibitors of tim23-1 mutant yeast, primary screen, luminescence, uHTS; 330,000 tested, 1.3% active; S. cerevisiae tim23-1 growth, BacTiter-Glo luminescence, 24 h; AID 463212, 2010; inhibition, % at 20 µM;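 active = growth inhibition of the mutant yeast at or above 50%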;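 note: temperature-sensitive mutant grown at 25 °C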
NALP1 yeast inh: NALP1 inflammasome inhibitors in reconstituted yeast, colorimetric, S. cerevisiae, triplicate retest. 280,000 tested, 0.61% active. S. cerevisiae NALP1/ASC/caspase-1 growth, X-gal OD620, 72 h. inhibition, % at 10 µM; in the data active = inhibition mostly above about 24%, no sharp cut-off; inactive = mostly below about 32%
NALP3 yeast inh: NALP3 inflammasome inhibitors in reconstituted yeast, primary screen, luminescence, uHTS; Yeast reconstituted NLRP3/ASC/caspase-1, beta-gal luminescence, 24 h; inhibition, % at 10 µM; 330,000 tested, 0.39% active; AID 2825, 2010;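 active = inhibition of 50% or more; inactive = inhibition below 50%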
tim10-1 conf: growth inhibitors of tim10-1 mutant yeast, confirmation, single concentration, luminescence, S. cerevisiae; shares compounds with tim10-1 inh; S. cerevisiae tim10-1 ts strain growth, BacTiter-Glo, 24 h; inhibition, % at 20 µM; 7,400 tested, 56% active; AID 463213, 2010;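 active = inhibition of yeast growth at or above a set limit in either of two repeat tests at 20 µM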;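 note: tim10-1 mutant grown at permissive 25 °C to find synthetic lethal compounds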
tim10 confirm: growth inhibitors of wild-type TIM10 yeast, confirmation, counter-screen for tim10-1 synthetic lethality project, single concentration, luminescence, S. cerevisiae. inhibition, % at 10 µM. 4,600 tested, 63% active. AID 463215, 2010. S. cerevisiae tim10 strain growth, BacTiter-Glo luminescence, 24 h. shares compounds with TIM10 inh;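 active = inhibition of yeast growth at or above a set limit in either of two replicates at 10 µM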; note: this counterscreen used the strain with wild-type TIM10
Of the large screens only hits and unclear results are named; the others gave an inactive call (follow-up assays come after a bar, where shown). An excerpt weighted towards active compounds, which were near 4% of everything screened.

CC(=O)Oc1c(-c2ccco2)oc2ccccc2c1=O	tim10-1 inh 53, TIM10 inh 62 | tim10-1 conf 49 | tim10 confirm 61
CCC1CCCCN1S(=O)(=O)c1ccc2c(c1)CCN2C(=O)C1CCC1 (stereo not given)	tim10-1 inh 55, TIM10 inh 56 | tim10-1 conf 45 | tim10 confirm 50
Cc1cc(C)cc(N2C(=O)CC(Sc3ncn[nH]3)C2=O)c1 (stereo not given)	tim10-1 inh 45, TIM10 inh 41, NALP1 yeast inh 58 | tim10-1 conf 35 | tim10 confirm 32
Cc1cccc(Cn2nnc3c2C(=O)c2ccccc2C3=O)c1	tim10-1 inh 42, TIM10 inh 52 | tim10-1 conf inactive | tim10 confirm 33
Cc1cc(C)c2[nH]c(O)c(N=NC(=S)NCC3CCCO3)c2c1 (stereo not given)	none
CN1CCN(C(CNC(=O)C(=O)Nc2ccc3c(c2)OCCO3)c2ccc(F)cc2)CC1 (stereo not given)	none (no result: NALP1 yeast inh)
Cc1cc(C)c(C)c(OCCNCc2ccccc2)c1	none
CCc1cccc(C)c1NC(=S)NCc1ccc2[nH]c(C)cc2c1	tim10-1 inh 50.8, TIM10 inh 47.5 | tim10-1 conf inactive | tim10 confirm 36.7
CC1CN(C(NC(=O)c2ccccc2)C(Cl)(Cl)Cl)CC(C)O1 (stereo not given)	none (no result: tim10-1 inh, TIM10 inh, tim23-1 inh, NALP3 yeast inh)
Cc1cc2ncn(-c3ncnc4scc(-c5ccccc5)c34)c2cc1C	tim10-1 inh 49.6, TIM10 inh 41.4 | tim10-1 conf 44.8 | tim10 confirm 36.8
COc1ccc(OCC(=O)NCCC2=CCCCC2)c([N+](=O)[O-])c1	none
CCOC(=O)C1(S(=O)(=O)c2ccc(Cl)cc2)CCN(Cc2ccc(Cl)cc2)CC1	tim10-1 inh 47.7, TIM10 inh 42.4 | tim10-1 conf inactive | tim10 confirm 34.2
COc1ccccc1NS(=O)(=O)c1cc(NC(=O)c2ccc(Cl)nc2)ccc1Cl	none
C=C(C)C1CC=C(C)/C(=N\NC(=S)Nc2ccc(C)cc2)C1 (stereo not given)	none
CCC(=O)N(Cc1ccco1)c1nc(C(=O)Nc2ccc(Cl)cc2)c(C)s1	tim10-1 inh 46, TIM10 inh 44 (no result: NALP1 yeast inh) | tim10-1 conf 35 | tim10 confirm 38
Cc1ccc(S(=O)(=O)N2CCN(Cc3ccco3)CC2)c(C)c1	none
COc1ccc(NC(=O)COC(=O)CNC(=O)C2CCCCC2)cc1OC	none (no result: NALP1 yeast inh)
N#Cc1c2n(c(=O)[nH]c1=O)CCCCC2	none
CCOC(=O)N/N=C\c1ccc(-c2cc(Cl)ccc2Cl)o1	tim10-1 inh 44, TIM10 inh 41 | tim10-1 conf 34 | tim10 confirm 35
CCC(Oc1ccccc1)C(=O)Nc1ccc(S(=O)(=O)Nc2cc(C)on2)cc1 (stereo not given)	none
N/C(Cc1ccc(Cl)cc1Cl)=N\OC(=O)Cc1ccc(Cl)cc1	tim10-1 inh 62.1, TIM10 inh 85.3 | tim10-1 conf 54.6 | tim10 confirm inactive
Cc1cc(C)c2nc3nc(C)c(C)cc3c(N)c2c1	tim10-1 inh 62, TIM10 inh 81 | tim10-1 conf 71 | tim10 confirm 81
C/C(=N\NC(=O)CN1CCN(Cc2ccccc2)CC1)c1cccs1	none
CCOC(=O)c1cnc2c(ccc3ccccc32)c1NCCCN(C)C	tim10-1 inh 50, TIM10 inh 81 | tim10-1 conf 65 | tim10 confirm 80
O=C(CCc1ccccc1)NNC(=O)c1ccncc1	none (no result: NALP1 yeast inh)
Cc1ccc(CNC(=O)c2nn(C)c(C)c2[N+](=O)[O-])cc1	none
COC(=O)c1cc(NC(=S)Nc2cc(Cl)cc(Cl)c2)cc(C(=O)OC)c1	tim10-1 inh 49, TIM10 inh 50 | tim10-1 conf 33 | tim10 confirm inactive
O=C(CSc1nnc(NC(=O)C2CC2)s1)Nc1ccc(F)cc1F	none
COc1cc2c(cc1OC)C(COc1ccc(F)cc1)NCC2 (stereo not given)	tim10-1 inh 43, TIM10 inh 45 | tim10-1 conf 36 | tim10 confirm 42
Cn1c(=O)c2c(nc(N3CCN(c4ccccn4)CC3)n2Cc2ccccc2Cl)n(C)c1=O	tim10-1 inh 43.2, TIM10 inh 50.8 | tim10-1 conf inactive | tim10 confirm 35.4
CCOC(=O)/C=C/C(=O)OCC(=O)Nc1ccc(OC)c(Cl)c1	tim10-1 inh 53.4, TIM10 inh 44.1 | tim10-1 conf 40.8 | tim10 confirm 36.1
Cc1ccnc(Nc2nc(-c3c(C)nc4sccn34)cs2)c1	tim10-1 inh 44, TIM10 inh 45 | tim10-1 conf inactive | tim10 confirm 32
O=C(COc1ccc2ccccc2c1)Nc1ccc(Br)cc1C(=O)O	none (no result: tim10-1 inh, TIM10 inh, tim23-1 inh, NALP3 yeast inh)
N/C(Cn1cncn1)=N\OC(=O)c1ccc(Cl)cc1	none
CCC(=O)c1ccc(OCC(=O)Nc2ccccc2N2CCCCC2)cc1	none
CCOC(=O)c1c(N2C(=O)CC(Sc3ccccc3C(=O)O)C2=O)sc2c1CCCC2 (stereo not given)	tim10-1 inh 53.8, TIM10 inh 43.1 | tim10-1 conf 44.0 | tim10 confirm 40.5
COc1ccc(C)cc1S(=O)(=O)N1CCCC(C(=O)N2CCOCC2)C1 (stereo not given)	none
CC(C)CC(=O)NC(=S)Nc1ccc(Cl)cn1	tim10-1 inh 43.0, TIM10 inh 46.8 | tim10-1 conf 37.5 | tim10 confirm 40.1
COc1cccc(N2CCN(S(=O)(=O)c3ccc4c(c3)NC(=O)CS4)CC2)c1	none
Cc1noc(NS(=O)(=O)c2ccc(NC(=O)C(C)C)cc2)c1C	none
O=C1NC(=O)C(Cc2ccccc2)(c2cccnc2)N1 (stereo not given)	none
CC(C)c1ccc(/C=C/C(=O)n2nnc3ccccc32)cc1	tim10-1 inh 55.3, TIM10 inh 49.7 | tim10-1 conf 51.5 | tim10 confirm 47.5
N/C(Cc1ccc([N+](=O)[O-])cc1)=N\OC(=O)Cc1ccc(Cl)cc1	tim10-1 inh 65.7, TIM10 inh 40.7 | tim10-1 conf inactive | tim10 confirm 76.6
COc1cccc(-c2nn3c(-c4ccco4)nnc3s2)c1	tim10-1 inh 52, TIM10 inh 47 | tim10-1 conf 55 | tim10 confirm inactive
CC1(C)CC(NC(=O)c2cc(Cl)ccc2Cl)CC(C)(C)N1	none
Cc1ccc2c(c1)C1CN(C)CCC1N2C(=O)c1cccc(S(=O)(=O)N2CC(C)CC(C)C2)c1 (stereo not given)	tim10-1 inh 46.7, TIM10 inh 55.0 | tim10-1 conf 42.5 | tim10 confirm 38.3
Cc1ncc(CO)c(/C=N/NC(=S)Nc2ccc(Cl)c(Cl)c2)c1O	tim10-1 inh 51.1, TIM10 inh 91.5 | tim10-1 conf 33.3 | tim10 confirm 37.5
CCOc1ccc(Nc2cc(C)nc(-n3nc(C)cc3C)n2)cc1	tim10-1 inh 44, TIM10 inh 42 | tim10-1 conf inactive | tim10 confirm inactive
